ERG Ets-DNA blk – blocks human ERG Ets domain binding to DNA; fluorescence polarization, His-ERG Ets domain / labelled DNA; Potency, µM (doses to about 76.9 µM), hits mostly inhibitors; 0.028% of 370,000 active; AID 624246; active = well fitted inhibition curve with a large enough effect in the polarisation, with a control signal flat; inconclusive = small, poorly fitted or top-dose-only effect, or effect the other way, or a change in a side signal; inactive = no such curve, though single readings can be large or run the other way; the % refers to the polarisation;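 note: polarization taken with two DNA probes labelled with fluorescein and Texas red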
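His-tagged ERG Ets domain (1 uM in the protein solution; 300mM KCl, 50mM Tris-HCl, 1mM EDTA, 1mM DTT, pH 7.5) received compound, then a probe mix of 5 nM fluorescein-DNA and 100nM Texas-615-DNA. Fluorescence polarization was read for both dyes.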
D3 ag – agonists of human D3 dopamine receptor; max activation, %; P35462; 0.58% of 410,000 active; D3R DiscoveRx beta-arrestin cells, luminescence, 90 min; in the data active = max activation above about 30%
Target sequence (P35462 whole entry, looked up): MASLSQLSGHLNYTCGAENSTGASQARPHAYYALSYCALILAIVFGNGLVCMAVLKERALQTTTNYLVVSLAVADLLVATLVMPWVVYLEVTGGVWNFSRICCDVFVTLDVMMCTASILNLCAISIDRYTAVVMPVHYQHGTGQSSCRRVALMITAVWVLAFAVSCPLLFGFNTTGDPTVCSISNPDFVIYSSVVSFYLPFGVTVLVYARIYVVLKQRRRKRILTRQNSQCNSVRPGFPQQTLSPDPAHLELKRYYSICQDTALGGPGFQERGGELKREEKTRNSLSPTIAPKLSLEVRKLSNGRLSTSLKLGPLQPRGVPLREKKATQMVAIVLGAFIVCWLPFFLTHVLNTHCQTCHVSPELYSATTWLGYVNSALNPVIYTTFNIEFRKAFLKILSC
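Agonist-mode cell screen: cells plated at 1500/well and incubated overnight at 37 °C, then exposed to library compounds for 90 min at 37 °C. Detection reagent was added for 30–60 min at room temperature, and luminescence was read.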
D1 ag – activates the human D1 dopamine receptor; P21728; HEK293 T-REx D1 cells, calcium flux, agonist mode; activation, % at 2 µM; 1% of 360,000 active; AID 504660; in the data active = activation above about 30%
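Tetracycline-induced HEK293 TREx D1 cells, force-coupled to calcium signalling, were dye-loaded with a no-wash calcium kit. Compound was pin-added after a 10 s baseline. Fluorescence was read kinetically at 1 cycle/s for 180 s, with calcium rises flagged as agonism.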
D1 antag – antagonists of human D1 dopamine receptor | P21728 | HEK293 TREx D1 cells, calcium flux, dopamine EC80; stronger effect = lower value | activity change, negative = inhibition, % at 10 µM | 3.2% of 360,000 active; in the data active = activity change below about -30%
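Using tetracycline-induced force-coupled D1 Hek293 cells and a calcium dye, signals were followed for 180 s after compound, then for 180 s after EC80 dopamine, to detect inhibitors.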
DRD3 antagonist – antagonists of human D3 dopamine receptor | D3R cells, DiscoveRx beta-arrestin luminescence, antagonist mode; stronger effect = lower value | max response, negative = inhibition, % | 2.5% of 360,000 active; in the data active = max response below about -50%; inconclusive = no clear call, values can overlap the other calls
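Cells expressing the human receptor were seeded at 1500 cells/well, incubated overnight at 37 degrees C in 5% CO2, then exposed to library compounds with dopamine controls for 90 minutes at 37 degrees C before luminescent detection.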
D1 PAM – potentiators of human D1 dopamine receptor; P21728; HEK293 TREx D1 cells, calcium flux, dopamine EC20 potentiation; potentiation, % at 10 µM; 0.036% of 360,000 active; AID 504651; in the data active = potentiation above about 30%
Each line names hits and unclear results; the compound was inactive in the other large screens; ! = not active in a repeat. Only some compounds are listed: those with a hit (about 6.1% of all), similar ones and a draw of the others.

CCc1cc2c(NCCN3CCCCC3)ncnc2s1	DRD3 antagonist -86
OC1CCCN(Cc2c3ccccc3cc3ccccc23)C1 (stereo unspecified)	none (no result: ERG Ets-DNA blk)
O=C(CN1CCCN(S(=O)(=O)c2ccc(Br)cc2)CC1)Nc1ccc2c(c1)OCO2	D1 antag -49 (no result: ERG Ets-DNA blk, D3 ag, DRD3 antagonist)
CC(C)Oc1ccc(/C=C(\C#N)C(=O)NC2CC2)cc1	none (no result: D1 ag, D1 antag, D1 PAM)
O=C(N=c1ccn(-c2nc3ccccc3nc2NS(=O)(=O)c2ccccc2)cc1)c1ccccc1Cl	D1 ag 38
CCN1CCN(c2ccc(NC(=O)c3cccc(OCc4ccccc4)c3)cc2)CC1	D1 ag 38.5, DRD3 antagonist inconclusive
COc1ccccc1NS(=O)(=O)c1ccc(O)c(C(=O)OCC(=O)c2ccc(Cl)cc2Cl)c1	none
Cc1ccc(S(=O)(=O)N2CCCC2CNC(=O)c2ccc3c(c2)OCO3)cc1 (stereo unspecified)	none
C1=C(c2ccc(-c3ccccc3)cc2)Nc2ncnn2C1c1ccco1 (stereo unspecified)	D1 ag 61
O=C(Nc1ccc(Cl)cc1)Nc1cc([N+](=O)[O-])ccc1F	D1 antag -37
CCOCC(=O)Nc1ccc(Br)c(C)c1	none
CCN(c1ccccc1)S(=O)(=O)c1ccc(C(=O)N(CCCN(C)C)c2nc3cc4c(cc3s2)OCO4)cc1	D1 ag 42
O=C(O)CSc1ncnc2c1oc1ccccc12	none
Cc1cccc(NC(=O)CCS(=O)(=O)c2ccccc2)c1	none
Cc1ccc2nc(SCC(=O)Nc3cccc([N+](=O)[O-])c3)[nH]c2c1	DRD3 antagonist -52
COc1ccc(C(C(=O)NC2CCCC2)n2c(C3CCN(C(C)=O)CC3)nc3ccccc32)cc1 (stereo unspecified)	DRD3 antagonist -50 (no result: ERG Ets-DNA blk, D1 ag, D1 antag, D1 PAM)
O=C1CC(N2CCN(c3ccccc3)CC2)C(=O)N1c1ccc2c(c1)OCO2 (stereo unspecified)	none (no result: D1 antag)
CCCCNC(=O)C(C#N)c1nc2ccccc2nc1N1CCN(Cc2ccc3c(c2)OCO3)CC1 (stereo unspecified)	none (no result: D1 ag, D1 antag, D1 PAM)
N#Cc1c(N)nc(N2CCCC2)c(C#N)c1-c1ccc(Cl)cc1	D1 antag -56.6
N#Cc1ccccc1S(=O)(=O)N1CCN(CC(=O)Nc2ccnn2C2CCCC2)CC1	none
Cc1cccn2c(Nc3ccccc3)c(-c3ccc(N4CCOCC4)cc3)nc12	D1 antag -44.8 (no result: DRD3 antagonist)
O=C(NCc1ccccc1C(F)(F)F)C1CC(O)CN1C(=O)Nc1ccccc1 (stereo unspecified)	none
C=CCOc1ccc(/C=N/N2C(=O)C(CC(=O)Nc3ccc(F)cc3F)SC2=NC)cc1 (stereo unspecified)	D1 antag -49
CCOc1ccc(CCNC(=O)CSc2nn(-c3ccc(C)c(Cl)c3)c(=S)s2)cc1OCC	none
NCCc1c(-c2ccccc2)n(-c2ccccc2)c2ccccc12	D1 ag 102
CCOc1ccc(S(=O)(=O)c2cn(CC)c3ccc(F)cc3c2=O)cc1	none (no result: DRD3 antagonist)
COc1ccc(-c2cc3c(=O)n(CC(=O)NCCCN4CCC(Cc5ccccc5)CC4)ncn3n2)cc1	DRD3 antagonist -100.9
CC(=O)c1ccc(N2CCN(S(=O)(=O)c3ccc4c(c3)CC(C)N4C(C)=O)CC2)cc1 (stereo unspecified)	D1 antag -48
COc1ccc(Br)cc1/C=N/NC(=O)c1ccc(OC)c(OC)c1	none
CCCn1c(CNC(=O)c2cccs2)nc2ccccc21	none (no result: D1 PAM)
Cc1ccc(S(=O)(=O)Nc2ccc3c(c2)nc(CCN2CCCC2)n3C)cc1	DRD3 antagonist -57
Cc1cccc(NC(=O)C2CCN(c3nccc(C)n3)CC2)c1	D1 antag -35
CCCNC(=O)c1[nH]c(C)c(C(=O)OCC)c1C	D1 antag -40 (no result: ERG Ets-DNA blk, D3 ag, DRD3 antagonist)
CN(C)CCNC(=O)c1ccc2c(=O)n(Cc3ccc(Cl)cc3)c(=S)[nH]c2c1	DRD3 antagonist -58
COc1ccc(S(=O)(=O)N2CCCN(CC(=O)Nc3ccc4c(c3)OCO4)CC2)cc1	none (no result: D1 ag, D1 antag, D1 PAM)
CCOc1ccc(NC(=O)NCc2cccn2Cc2ccccc2)cc1	none (no result: DRD3 antagonist)
Nc1ccccc1N=Nc1ccccc1N	DRD3 antagonist inconclusive
COc1cc(OC)c(OC)cc1/C=C/c1nc2cc3ccccc3cc2c(=O)n1-c1ccc(Cl)cc1	none (no result: DRD3 antagonist)
CC(=O)N1C[C@H](O)C[C@H]1C(=O)O	none
COc1ccc(NC(=O)C2CCCN(S(=O)(=O)c3c(C)[nH]c(=O)[nH]c3=O)C2)cc1OC (stereo unspecified)	none
Nc1csnc1C(=O)O	none
Cc1cnc(C(=O)OCC(=O)N2CCN(S(=O)(=O)c3ccc(Cl)cc3)CC2)cn1	none
Cc1nc(S/C(=C/c2ccc(-c3cc(Cl)ccc3C)o2)C(=O)O)n[nH]1	none
O=C(O)/C=C/C(=O)c1ccc2c(c1)CCc1ccccc1-2	DRD3 antagonist -139
CC(C)C(=O)N1CCN(c2ccc(NC(=O)c3ccc([N+](=O)[O-])o3)cc2)CC1	DRD3 antagonist inconclusive
Oc1c(CN2CCc3ccccc3C2)cc(Cl)c2cccnc12	DRD3 antagonist -138.9 (no result: D1 PAM)
Cc1cc(Cl)ccc1NS(=O)(=O)c1cc2[nH]c(=O)c(=O)[nH]c2cc1C	none (no result: DRD3 antagonist)
CN(C)C(CNC(=O)Cc1cccc(C(F)(F)F)c1)c1ccccc1 (stereo unspecified)	none
COc1ccc(NC(=O)c2sc3cc(C(F)(F)F)cnc3c2-c2cccs2)cc1	none
Cc1ccc(OCCSc2nc3ccccc3n2CCC(=O)O)cc1	none
CCCNC(=O)C1CCN(Cc2cc3ccccc3n2Cc2ccccc2)CC1	none (no result: DRD3 antagonist)
Oc1ccc(C2C[C@H]3CC[C@@H]2C3)cc1O (stereo partly specified)	none
CC(=O)c1c(C)oc2ccc(OCc3ccccc3)cc12	none
O=C(C[n+]1cc(-c2ccccc2)n2c1CCCCC2)c1ccc(Cl)cc1	none
CC(C)N(C(=O)[C@H]1C[C@H](CC(=O)NCCN2CCOCC2)C(=O)N2CCc3c([nH]c4ccc(Cl)cc34)[C@]12C)C(C)C	DRD3 antagonist -53 (no result: D1 ag, D1 antag, D1 PAM)
CN(C)CCNC(=O)C1CCN(Cc2cc3ccccc3n2Cc2ccccc2)CC1	D1 ag 39.0 (no result: DRD3 antagonist)
CCN1C(=O)/C(=C2\C=Cc3ccccc3N2CC)SC1=S	D1 antag -33, DRD3 antagonist -91
CC(NCc1ccc(S(N)(=O)=O)cc1)C(=O)Nc1ccc([N+](=O)[O-])cc1Cl (stereo unspecified)	D1 antag -30
